What follows are compounds tested against Torsin-1A-interacting protein 1 (Homo sapiens) (UniProt Q5JTV8) (assay: compound microarray binding of lysate hLAP1 – cell lysate, small-molecule microarray, COS7 lysate, 635/667 nm fluorescence, primary screen (AID 1116)). Conditions: 635 nm fluorescence, higher = more signal.
Sequence of Torsin-1A-interacting protein 1 (Homo sapiens) (Q5JTV8 whole entry, looked up): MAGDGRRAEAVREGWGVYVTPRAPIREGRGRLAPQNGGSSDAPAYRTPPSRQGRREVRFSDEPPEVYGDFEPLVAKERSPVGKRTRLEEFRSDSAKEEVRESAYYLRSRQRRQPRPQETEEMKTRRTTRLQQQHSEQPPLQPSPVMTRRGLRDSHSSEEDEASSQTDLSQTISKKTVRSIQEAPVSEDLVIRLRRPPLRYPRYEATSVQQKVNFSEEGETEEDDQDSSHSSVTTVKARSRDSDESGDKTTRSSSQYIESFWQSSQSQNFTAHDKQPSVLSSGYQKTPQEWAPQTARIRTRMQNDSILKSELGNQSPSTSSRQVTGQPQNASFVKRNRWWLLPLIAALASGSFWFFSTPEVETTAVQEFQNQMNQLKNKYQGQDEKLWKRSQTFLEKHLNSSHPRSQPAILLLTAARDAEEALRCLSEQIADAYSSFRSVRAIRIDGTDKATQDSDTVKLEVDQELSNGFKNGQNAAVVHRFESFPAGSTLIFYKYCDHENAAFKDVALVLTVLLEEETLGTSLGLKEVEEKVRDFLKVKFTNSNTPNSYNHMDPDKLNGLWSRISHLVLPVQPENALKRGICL
`CCOC(=O)C[C@H]1[C@H](OC(=O)c2ccccc2-c2ccccc2)[C@@H](NC(=O)c2ccccc2)c2cc(OCCCO)ccc2N1C(=O)Cc1ccc(OC)cc1` showed a composite z-score of 0.593. For `C=CCC(OC(C)=O)[C@@H]1[C@@H](N(Cc2ccc(-c3cccc(C(F)(F)F)c3)o2)C(=O)c2cccc3ccccc23)c2cc(OCCCO)ccc2N1C(=O)c1ccc(-c2ccccc2)cc1` (stereo not given in full), the composite z-score was -0.465. `C[C@H]1ON(c2ccccc2)[C@@H](c2ccccc2)[C@@H]1C(=O)N1C(=O)OC[C@@H]1c1ccccc1` showed a composite z-score of 0.357. For `COCCOC(=O)N1C(=O)[C@@]2(c3cc(C#CCNC(N)=O)ccc31)[C@H](C(N)=O)[C@H]1C(=O)O[C@H](c3ccccc3)[C@H](c3ccccc3)N1[C@@H]2c1ccc(OCCO)cc1`, the composite z-score was 1.03. `CCCC=C(CCC)[C@@H](NS(=O)(=O)c1cccc2cccnc12)c1ccc(C(=O)OC)cc1` was tested, and the composite z-score was 0.354. `CCOC(=O)C1=CC[C@@H](c2ccccc2)N(S(=O)(=O)c2ccc(C)cc2)[C@H]1C=C(C)C` was tested, and the composite z-score was 0.647. `C#CCNS(=O)(=O)N(C)C` was tested, and the composite z-score was 0.0976. Compound `O=C1O[C@H](c2ccccc2)[C@H](c2ccccc2)N2[C@H]1[C@@H](C(=O)N1CCN(c3ncccn3)CC1)[C@]1(C(=O)Nc3ccc(C#CCCO)cc31)[C@H]2c1ccc(OCCO)cc1` has a composite z-score of 1.53. With `COCCOC(=O)N1C(=O)[C@@]2(c3cc(C#CC4(O)CCCCCC4)ccc31)[C@H](C(=O)N1CCN(c3ncccn3)CC1)[C@H]1C(=O)O[C@H](c3ccccc3)[C@H](c3ccccc3)N1[C@@H]2c1ccc(O)cc1` the composite z-score was 1.53. Compound `Cc1cc(C)c(C(O)C2C=CC3C(=O)N(c4ccccc4)C(=O)C3N2Nc2ccc([N+](=O)[O-])cc2)c(C)c1` (stereo not given) has a composite z-score of 1.29. `Cc1ccc(S[C@]2(C(=O)O)CC(=O)N(C3CCCCC3)[C@@H]2c2ccc(CO)cc2)cc1` gave a composite z-score of 0.578. `CCOc1cc(C(O)C2C=CC3C(=O)NC(=O)C3N2Nc2ccccn2)ccc1O` (stereo not given) showed a composite z-score of 0.229. `CC(=O)NCCCC[C@@H]1NC(=O)[C@@H]2C[C@H](C(=O)NCCCC[N+](C)(C)C)[C@H](c3cccc(OCCO)c3)N2C1=O` showed a composite z-score of 0.714. `COc1ccc([Si](C)(C)[C@@H]2[C@@H](CC(=O)N(CCO)Cc3ccccc3)O[C@]3(C(=O)N(Cc4ccc(N5CCOC5=O)cc4)c4ccccc43)[C@H]2C)cc1` showed a composite z-score of 1.02. In the case of `COC(=O)[C@]1(Cc2ccccc2CN=[N+]=[N-])N=C(c2ccc(OCCCO)cc2)O[C@@H]1c1ccccc1CN=[N+]=[N-]`, the composite z-score is reported as 1.39. With `CN(C)C(=O)[C@]1(Cc2ccccc2N=[N+]=[N-])N=C(c2ccc(OCCCO)cc2)O[C@@H]1c1ccccc1CN=[N+]=[N-]` the composite z-score was 0.939. `CC(C)(C)OC(=O)CC[C@@]1(C(=O)N2CCCCC2)N=C(c2ccc(OCCCO)cc2)O[C@@H]1c1ccccc1CN=[N+]=[N-]` was tested, and the composite z-score was 2.04. Compound `CCN(CC)c1ccc(N2CC=CC34O[C@@H]5/C=C\CCCOC(=O)C5[C@H]3C(=O)N(CCCCCO)[C@@H]4C2=O)cc1` (stereo not given in full) has a composite z-score of 0.424. `[N-]=[N+]=Nc1ccccc1C[C@]1(C(=O)NCCN2CCOCC2)N=C(c2ccc(OCCCO)cc2)O[C@H]1c1ccccc1N=[N+]=[N-]` gave a composite z-score of 1.51. `COC(=O)[C@]1(Cc2ccccc2CN=[N+]=[N-])N=C(c2ccc(OCCCO)cc2)O[C@@H]1c1ccccc1` gave a composite z-score of -1.18. For `COCCOC(=O)N1C(=O)[C@@]2(c3cc(C#Cc4ccc(OC)cc4)ccc31)[C@H](C(=O)N1CCc3cc(OC)c(OC)cc3C1)[C@H]1C(=O)O[C@H](c3ccccc3)[C@H](c3ccccc3)N1[C@@H]2c1ccc(O)cc1`, the composite z-score was 0.575. `COCCOC(=O)N1C(=O)[C@@]2(c3cc(C#CCCO)ccc31)[C@H](C(=O)NC[C@H](O)c1ccccc1)[C@H]1C(=O)O[C@H](c3ccccc3)[C@H](c3ccccc3)N1[C@@H]2c1ccccc1OCCO` showed a composite z-score of 1.12. Work on `COc1ccccc1CN1C(=O)c2ccccc2[C@@H](C(=O)NCC(C)C)[C@@H]1c1ccc(CO)cc1` yielded a composite z-score of 0.741. Compound `C=CCN1C(=O)[C@@]2(O[C@@H](CCn3cc([C@H](O)c4ccccc4)nn3)[C@H]([Si](C)(C)c3ccc(OC)cc3)[C@H]2C)c2cc(NC(=O)c3ccc(OC)cc3)ccc21` has a composite z-score of 0.385. `O=C(O)[C@]1(CCS(=O)(=O)c2ccccc2)N=C(c2ccc(OCCCO)cc2)O[C@@H]1c1ccccc1` gave a composite z-score of -0.357. With `CN(C)CCCN1C(=O)[C@@]2(Cc3ccccc31)c1ccccc1C(=O)N(Cc1ccccc1)[C@H]2c1ccc(CO)cc1` the composite z-score was -0.123. With `COC(=O)C(CC#Cc1ccc2c(c1)[C@]1(C(=O)N2)[C@H](c2ccc(O)cc2)N2[C@H](c3ccccc3)[C@H](c3ccccc3)OC(=O)[C@H]2[C@@H]1C(N)=O)C(=O)OC` the composite z-score was -0.931. `O=C1C2C=CC(C(O)c3ccc(Br)cc3)N(Nc3ccccc3)C2C(=O)N1c1ccccc1` (stereo not given) gave a composite z-score of 0.661. For `O=C(O)[C@@]1(Cc2ccccc2)COC(c2ccc(OCCCO)cc2)=N1`, the composite z-score was 0.28. With `COC(=O)c1ccc(OC)c(/C=C\CC(CCc2ccccc2)OC(=O)c2ccncc2)c1` (stereo not given) the composite z-score was 0.489. Compound `COC(=O)[C@@]1(Cc2ccc(OC)cc2)[C@H]2c3cc(C(=O)N4CCCC4)n(CCc4ccc(O)c(OC)c4)c3C[C@H]2CN1C(=O)c1ccccc1` has a composite z-score of 0.39. Work on `C[N+](C)(C)CCCC[C@@H]1NC(=O)[C@H]2C[C@@H](C(=O)NCCCCCCN)[C@@H](c3cccc(OCCO)c3)N2C1=O` yielded a composite z-score of 1.21. Compound `COC(=O)[C@]1(Cc2ccccc2N=[N+]=[N-])N=C(c2ccc(OCCCO)cc2)O[C@@H]1c1ccccc1` has a composite z-score of 0.738. Compound `CC(C)N1C(=O)c2ccccc2[C@](C)(C(=O)O)[C@@H]1c1ccc(CO)cc1` has a composite z-score of 0.274. Work on `COc1ccc(C(=O)Nc2ccc3c(c2)[C@]2(O[C@@H](CCO)[C@H]([Si](C)(C)c4ccc(OC)cc4)[C@H]2C)C(=O)N3Cc2ccccc2)cc1` yielded a composite z-score of 0.422.

Source: PubChem BioAssay
